Results as given in the supplement of paper PMC11732987, “Enantioselective OTUD7B fragment discovery through chemoproteomics screening and high-throughput optimisation” (Communications Chemistry, 2025).

How the values were obtained:
Test in all cases: log2 ratio of Biotin-Ahx-Ub-VS probe labelling (fragment/DMSO); higher = less target engagement (more negative = stronger competition), active = hit call of the paper (q ≤ 0.05, log2 ratio ≤ -1)
Settings in all cases: compound concentration: 200 uM; treatment time: 3 h
[1] = molecular target: T1, USP19 (UniProt O94966)
T1 sequence (whole entry): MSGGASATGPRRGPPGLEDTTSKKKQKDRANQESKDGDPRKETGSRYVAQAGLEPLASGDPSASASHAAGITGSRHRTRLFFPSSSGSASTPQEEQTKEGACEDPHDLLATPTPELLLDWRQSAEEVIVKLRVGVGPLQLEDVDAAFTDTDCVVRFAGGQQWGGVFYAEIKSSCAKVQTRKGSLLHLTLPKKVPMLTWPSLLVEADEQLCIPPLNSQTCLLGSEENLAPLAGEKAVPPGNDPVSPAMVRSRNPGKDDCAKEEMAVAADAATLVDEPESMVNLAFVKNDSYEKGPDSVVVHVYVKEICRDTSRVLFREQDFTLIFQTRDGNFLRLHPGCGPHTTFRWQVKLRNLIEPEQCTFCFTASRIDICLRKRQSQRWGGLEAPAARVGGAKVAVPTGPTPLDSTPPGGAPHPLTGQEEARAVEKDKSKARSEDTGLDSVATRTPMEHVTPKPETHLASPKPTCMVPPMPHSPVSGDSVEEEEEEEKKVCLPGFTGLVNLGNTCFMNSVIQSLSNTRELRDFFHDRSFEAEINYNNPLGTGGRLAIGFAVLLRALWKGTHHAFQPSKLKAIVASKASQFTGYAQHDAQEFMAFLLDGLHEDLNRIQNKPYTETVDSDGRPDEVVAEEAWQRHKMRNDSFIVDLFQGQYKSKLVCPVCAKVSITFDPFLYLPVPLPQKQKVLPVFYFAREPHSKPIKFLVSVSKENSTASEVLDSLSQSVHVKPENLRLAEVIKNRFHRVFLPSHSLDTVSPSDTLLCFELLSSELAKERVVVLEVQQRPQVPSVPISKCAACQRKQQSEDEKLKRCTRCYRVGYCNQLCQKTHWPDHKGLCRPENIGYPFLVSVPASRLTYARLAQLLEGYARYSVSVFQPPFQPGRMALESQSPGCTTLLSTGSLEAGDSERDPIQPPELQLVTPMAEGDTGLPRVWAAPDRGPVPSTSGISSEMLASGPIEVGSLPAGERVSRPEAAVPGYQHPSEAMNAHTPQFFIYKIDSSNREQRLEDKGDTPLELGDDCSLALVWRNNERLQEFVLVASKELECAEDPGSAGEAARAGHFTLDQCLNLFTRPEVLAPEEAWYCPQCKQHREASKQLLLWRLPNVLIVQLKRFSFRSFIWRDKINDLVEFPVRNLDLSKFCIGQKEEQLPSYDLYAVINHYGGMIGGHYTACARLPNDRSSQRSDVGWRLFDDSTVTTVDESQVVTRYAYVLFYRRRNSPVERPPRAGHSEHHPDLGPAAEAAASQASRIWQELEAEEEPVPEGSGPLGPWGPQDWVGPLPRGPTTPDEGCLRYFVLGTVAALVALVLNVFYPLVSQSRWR
How it was run: (§1)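 Global-median-normalised Spectronaut label-free quantities were compared by unpaired t-test, and values are average log2 ratios of fragment over vehicle. Only proteins with ≥2 unique peptides were used. HEK293T lysate (495 µg per sample) was treated in triplicate with fragment at 200 µM or vehicle for 3 h and then with Biotin-Ahx-Ub-VS at 0.5 µM final for 1 h. Labelled DUBs were then NeutrAvidin-enriched, digested with LysC and trypsin, and run by diaPASEF LC-MS/MS.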

[2] = molecular target: T2, USP22 (UniProt Q9UPT9)
T2 sequence (whole entry): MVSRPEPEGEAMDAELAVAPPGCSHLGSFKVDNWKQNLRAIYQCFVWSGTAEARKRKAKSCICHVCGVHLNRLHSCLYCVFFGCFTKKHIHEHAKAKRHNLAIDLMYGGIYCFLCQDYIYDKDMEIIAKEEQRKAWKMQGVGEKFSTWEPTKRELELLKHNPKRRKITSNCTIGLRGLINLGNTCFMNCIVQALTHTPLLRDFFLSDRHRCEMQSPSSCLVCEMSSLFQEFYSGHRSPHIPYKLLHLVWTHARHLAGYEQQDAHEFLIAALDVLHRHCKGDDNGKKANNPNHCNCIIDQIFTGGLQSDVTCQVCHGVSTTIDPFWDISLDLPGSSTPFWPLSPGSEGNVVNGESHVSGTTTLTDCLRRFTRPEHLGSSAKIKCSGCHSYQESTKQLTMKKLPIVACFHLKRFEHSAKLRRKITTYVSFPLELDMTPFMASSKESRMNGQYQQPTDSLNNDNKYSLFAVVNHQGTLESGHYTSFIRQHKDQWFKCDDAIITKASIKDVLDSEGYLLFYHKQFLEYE
How it was run: as §1

[3] = molecular target: USP24 (UniProt Q9UPU5)
How it was run: as §1

[4] = molecular target: T3, USP25 (UniProt Q9UHP3)
T3 sequence (whole entry): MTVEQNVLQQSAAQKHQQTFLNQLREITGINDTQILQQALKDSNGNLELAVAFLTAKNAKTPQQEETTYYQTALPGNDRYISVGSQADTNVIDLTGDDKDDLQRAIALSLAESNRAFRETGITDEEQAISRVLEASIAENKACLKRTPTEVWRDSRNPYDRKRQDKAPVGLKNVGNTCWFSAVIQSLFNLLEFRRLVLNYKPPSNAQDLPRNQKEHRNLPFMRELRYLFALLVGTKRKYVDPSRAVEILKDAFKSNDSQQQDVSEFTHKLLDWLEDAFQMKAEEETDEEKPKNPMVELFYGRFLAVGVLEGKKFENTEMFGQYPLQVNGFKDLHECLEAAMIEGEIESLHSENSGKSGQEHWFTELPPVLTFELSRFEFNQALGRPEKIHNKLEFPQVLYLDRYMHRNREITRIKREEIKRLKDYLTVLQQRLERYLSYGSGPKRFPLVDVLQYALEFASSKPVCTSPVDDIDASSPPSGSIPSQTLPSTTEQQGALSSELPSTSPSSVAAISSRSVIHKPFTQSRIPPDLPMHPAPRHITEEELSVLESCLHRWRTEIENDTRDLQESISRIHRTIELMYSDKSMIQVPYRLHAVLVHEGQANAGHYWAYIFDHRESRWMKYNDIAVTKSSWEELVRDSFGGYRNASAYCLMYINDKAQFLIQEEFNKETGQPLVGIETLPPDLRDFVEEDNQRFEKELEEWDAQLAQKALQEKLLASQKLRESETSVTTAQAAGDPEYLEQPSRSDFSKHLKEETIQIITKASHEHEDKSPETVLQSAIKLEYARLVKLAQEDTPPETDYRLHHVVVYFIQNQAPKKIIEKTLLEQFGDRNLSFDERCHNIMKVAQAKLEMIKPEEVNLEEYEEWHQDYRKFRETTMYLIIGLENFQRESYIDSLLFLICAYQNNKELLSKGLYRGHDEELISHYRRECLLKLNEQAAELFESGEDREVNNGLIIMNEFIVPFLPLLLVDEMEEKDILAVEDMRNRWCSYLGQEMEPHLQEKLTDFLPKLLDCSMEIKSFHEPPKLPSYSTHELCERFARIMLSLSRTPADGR
How it was run: as §1

[5] = molecular target: T4, USP28 (UniProt Q96RU2)
T4 sequence (whole entry): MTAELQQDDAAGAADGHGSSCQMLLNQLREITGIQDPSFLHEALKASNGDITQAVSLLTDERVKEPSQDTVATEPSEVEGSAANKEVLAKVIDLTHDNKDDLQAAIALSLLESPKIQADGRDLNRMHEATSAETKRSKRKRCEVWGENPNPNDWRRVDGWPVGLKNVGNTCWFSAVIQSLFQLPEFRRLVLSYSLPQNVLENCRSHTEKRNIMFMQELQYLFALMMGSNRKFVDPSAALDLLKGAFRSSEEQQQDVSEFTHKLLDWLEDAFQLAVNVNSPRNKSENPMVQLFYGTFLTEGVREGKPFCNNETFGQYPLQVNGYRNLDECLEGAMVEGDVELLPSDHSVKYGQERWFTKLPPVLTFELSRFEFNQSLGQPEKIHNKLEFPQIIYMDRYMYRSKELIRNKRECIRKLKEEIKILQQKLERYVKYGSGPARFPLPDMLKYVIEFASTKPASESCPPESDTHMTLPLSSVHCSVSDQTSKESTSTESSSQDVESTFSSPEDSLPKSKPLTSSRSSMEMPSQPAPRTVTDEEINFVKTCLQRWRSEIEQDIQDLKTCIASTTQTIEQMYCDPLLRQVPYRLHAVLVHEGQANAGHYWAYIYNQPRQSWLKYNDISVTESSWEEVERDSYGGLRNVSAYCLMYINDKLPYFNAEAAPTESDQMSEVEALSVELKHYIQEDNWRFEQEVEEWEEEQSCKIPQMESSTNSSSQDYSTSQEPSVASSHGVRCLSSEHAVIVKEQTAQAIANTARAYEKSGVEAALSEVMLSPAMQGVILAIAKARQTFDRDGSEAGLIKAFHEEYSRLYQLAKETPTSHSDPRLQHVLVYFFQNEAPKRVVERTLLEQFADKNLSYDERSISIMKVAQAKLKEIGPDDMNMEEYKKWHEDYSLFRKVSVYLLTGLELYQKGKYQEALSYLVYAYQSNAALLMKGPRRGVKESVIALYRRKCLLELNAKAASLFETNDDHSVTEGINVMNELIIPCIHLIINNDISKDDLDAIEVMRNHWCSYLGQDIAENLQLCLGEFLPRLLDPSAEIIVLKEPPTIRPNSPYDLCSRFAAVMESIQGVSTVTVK
How it was run: as §1

Measured: log2 ratio of Biotin-Ahx-Ub-VS probe labelling

USP24, sequence (Q9UPU5 whole entry): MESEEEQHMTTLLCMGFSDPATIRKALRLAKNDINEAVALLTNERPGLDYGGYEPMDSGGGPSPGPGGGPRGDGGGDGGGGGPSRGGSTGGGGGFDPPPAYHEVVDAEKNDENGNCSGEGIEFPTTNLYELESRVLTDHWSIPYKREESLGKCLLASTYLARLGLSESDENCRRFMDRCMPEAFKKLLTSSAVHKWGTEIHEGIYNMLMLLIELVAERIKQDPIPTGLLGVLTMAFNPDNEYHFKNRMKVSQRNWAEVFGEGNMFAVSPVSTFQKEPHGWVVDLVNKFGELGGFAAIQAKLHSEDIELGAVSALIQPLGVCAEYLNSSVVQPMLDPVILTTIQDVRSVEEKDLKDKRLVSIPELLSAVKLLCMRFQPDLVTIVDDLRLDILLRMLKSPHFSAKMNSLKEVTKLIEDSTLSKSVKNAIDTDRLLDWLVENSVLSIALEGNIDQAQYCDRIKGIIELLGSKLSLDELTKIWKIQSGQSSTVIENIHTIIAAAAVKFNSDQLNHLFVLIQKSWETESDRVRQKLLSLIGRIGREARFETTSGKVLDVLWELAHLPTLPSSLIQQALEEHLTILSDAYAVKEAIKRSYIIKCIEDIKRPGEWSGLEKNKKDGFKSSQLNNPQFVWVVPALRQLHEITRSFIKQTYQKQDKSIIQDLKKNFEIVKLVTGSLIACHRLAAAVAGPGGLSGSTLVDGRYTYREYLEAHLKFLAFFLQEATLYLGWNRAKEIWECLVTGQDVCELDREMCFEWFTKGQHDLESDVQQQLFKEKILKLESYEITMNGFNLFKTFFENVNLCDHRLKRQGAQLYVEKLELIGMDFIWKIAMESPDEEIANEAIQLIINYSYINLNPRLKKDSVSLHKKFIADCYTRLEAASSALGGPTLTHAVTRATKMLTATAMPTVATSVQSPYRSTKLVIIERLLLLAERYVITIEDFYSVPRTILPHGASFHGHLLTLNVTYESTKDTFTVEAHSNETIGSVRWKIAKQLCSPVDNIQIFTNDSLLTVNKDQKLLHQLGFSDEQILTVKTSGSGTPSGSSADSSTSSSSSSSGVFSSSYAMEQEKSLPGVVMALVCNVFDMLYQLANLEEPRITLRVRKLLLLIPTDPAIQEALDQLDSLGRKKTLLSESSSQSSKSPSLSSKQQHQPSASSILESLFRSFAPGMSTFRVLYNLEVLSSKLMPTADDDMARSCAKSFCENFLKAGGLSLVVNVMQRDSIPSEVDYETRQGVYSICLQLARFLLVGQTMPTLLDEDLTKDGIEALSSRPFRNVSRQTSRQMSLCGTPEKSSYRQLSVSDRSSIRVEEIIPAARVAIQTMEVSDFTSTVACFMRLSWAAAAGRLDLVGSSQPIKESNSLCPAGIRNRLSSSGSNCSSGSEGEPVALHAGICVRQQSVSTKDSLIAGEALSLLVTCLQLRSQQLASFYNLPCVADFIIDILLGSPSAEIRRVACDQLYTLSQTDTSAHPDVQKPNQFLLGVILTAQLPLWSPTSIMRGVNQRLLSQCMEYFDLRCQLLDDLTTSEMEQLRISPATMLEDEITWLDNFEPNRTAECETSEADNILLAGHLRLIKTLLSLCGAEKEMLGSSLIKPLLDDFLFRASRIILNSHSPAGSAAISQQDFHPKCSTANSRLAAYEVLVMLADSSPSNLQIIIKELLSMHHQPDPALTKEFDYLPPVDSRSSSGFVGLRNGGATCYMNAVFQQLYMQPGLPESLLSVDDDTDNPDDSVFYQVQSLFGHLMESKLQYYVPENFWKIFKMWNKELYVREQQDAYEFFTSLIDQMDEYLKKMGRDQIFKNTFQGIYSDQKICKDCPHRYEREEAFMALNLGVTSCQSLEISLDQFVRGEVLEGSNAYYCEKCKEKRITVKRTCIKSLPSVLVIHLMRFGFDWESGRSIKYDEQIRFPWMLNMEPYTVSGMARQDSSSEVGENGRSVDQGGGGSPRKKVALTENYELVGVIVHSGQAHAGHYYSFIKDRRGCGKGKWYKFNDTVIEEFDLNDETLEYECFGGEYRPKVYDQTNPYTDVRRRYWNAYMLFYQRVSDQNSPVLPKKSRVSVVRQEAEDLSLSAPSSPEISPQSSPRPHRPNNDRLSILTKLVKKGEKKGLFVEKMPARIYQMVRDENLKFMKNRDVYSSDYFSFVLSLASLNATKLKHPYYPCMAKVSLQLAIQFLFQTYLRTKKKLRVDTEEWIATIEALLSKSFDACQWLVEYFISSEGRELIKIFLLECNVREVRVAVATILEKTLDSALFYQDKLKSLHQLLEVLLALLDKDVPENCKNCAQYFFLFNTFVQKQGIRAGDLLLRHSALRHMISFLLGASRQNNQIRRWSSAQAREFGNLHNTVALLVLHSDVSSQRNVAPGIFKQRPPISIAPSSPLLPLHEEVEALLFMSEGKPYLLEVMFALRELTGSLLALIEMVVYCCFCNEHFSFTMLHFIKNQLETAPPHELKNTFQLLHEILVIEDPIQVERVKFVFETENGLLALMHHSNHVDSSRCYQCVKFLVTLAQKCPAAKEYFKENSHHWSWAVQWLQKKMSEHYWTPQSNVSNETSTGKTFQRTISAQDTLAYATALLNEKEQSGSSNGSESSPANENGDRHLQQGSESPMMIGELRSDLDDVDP

CC(NC(=O)CCl)c1ccc2[nH]ncc2c1 (stereo not given)
inactive: [1] -0.529 | [2] 0.0735 | [3] -0.886 | [4] -0.509 | [5] -0.901
